Reference: PubChem BioAssay (Tox21)
Results filed as inconclusive are left out. The source made the active and inactive calls. Unless noted, calls come from the whole dose curve; as a rule, active = well fitted curve in the direction sought with a large enough effect in the repeat runs; inconclusive = weak or mixed curves; inactive = no such curve, though single readings can be large; an effect the other way counts as inactive or inconclusive.

Tests used:
[1] = molecular target: Acetylcholinesterase (Homo sapiens) (UniProt P22303); test: Acetylcholinesterase (AChE) small molecule antagonists: enzyme-based qHTS assay (AID 1347397; calls by dose curve; note: nearly all actives have a fitted effect of over 55% in size); conditions: Potency: AChE enzyme activity inhibition; outcome: AChE enzyme activity inhibition
Method in brief: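 Human recombinant acetylcholinesterase; substrate acetylthiocholine; thiocholine quantified with DTNB (colorimetric). Compound preincubation 30 min RT; reaction 10 min RT.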

[2] = molecular target: Acetylcholinesterase (Homo sapiens) (UniProt P22303); test: Acetylcholinesterase (AChE) small molecule antagonists: fluorescence cell-based qHTS assay (AID 1347398; calls by dose curve; note: nearly all actives have a fitted effect of over 50% in size); conditions: Potency: AChE activity; outcome: AChE activity
Method in brief: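 Thiocholine generated from acetylthiocholine by SH-SY5Y cell AChE is detected with Thiolite Green (Ex/Em 490/520 nm) after 40 min at room temperature, following 30 min compound pretreatment at 37 C.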

[3] = molecular target: Acetylcholinesterase (Homo sapiens) (UniProt P22303); test: Acetylcholinesterase (AChE) small molecule antagonists: enzyme-based qHTS assay with human liver microsomes (AID 1347399; calls by dose curve; note: nearly all actives have a fitted effect of over 60% in size); conditions: Potency: qHTS inhibition; outcome: qHTS inhibition
Method in brief: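 Recombinant human AChE (50 mU/mL in the enzyme mix) and human liver microsomes (0.25 mg/mL final) were preincubated with compound and NADPH (0.25 mg/mL final) for 30 min at 37 C. Acetylthiocholine/DTNB was then added; thiocholine was read colorimetrically after 10 min at room temperature.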

[4] = qHTS assay for small molecule agonists of the p53 signaling pathway (AID 651631; calls by dose curve; note: nearly all actives have a fitted effect of over 15% in size)
Method in brief: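 Testing took place in human colorectal HCT-116 cells with stable p53RE-driven beta-lactamase. After 16 h of compound exposure at 37 °C, a FRET substrate was added and fluorescence recorded 2 h later.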

[5] = qHTS assay for small molecules that induce genotoxicity in human embryonic kidney cells expressing luciferase-tagged ATAD5 (AID 651632); note: nearly all actives have a fitted effect of over 15% in size
Method in brief: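 Genotoxicity read-out via ATAD5-luciferase: HEK293T cells, 16 hr compound incubation at 37C, Amplite detection.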

[6] = qHTS assay for small molecule agonists of the p53 signaling pathway - cell viability (AID 651633; calls by dose curve; note: series mostly up to about 83 µM; nearly all actives have a fitted effect of over 30% in size)
Method in brief: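 p53RE-bla cells, seeded at 4,000 per well and rested 5 h at 37 C/5% CO2, received compounds in DMSO for 16 h at 37 C. CellTiter-Glo was then added, and luminescence was read after 30 min at room temperature to gauge cytotoxicity.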

[7] = qHTS assay for small molecules that induce genotoxicity in human embryonic kidney cells expressing luciferase-tagged ATAD5 - cell viability (AID 651634; calls by dose curve; note: nearly all actives have a fitted effect of over 25% in size)
Method in brief: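 Live-cell protease activity (CellTiter-Fluor, fluorescence) indicates viability. HEK293T cells with luciferase-tagged ATAD5; 15.5 hr compound treatment at 37C.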

[8] = qHTS assay for small molecule disruptors of the mitochondrial membrane potential - cell viability (AID 720634; calls by dose curve;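 note: human HepG2 liver cancer cells; series mostly up to about 83 µM; nearly all actives have a fitted effect of over 20% in size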)
Method in brief: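 Human hepatoma HepG2 cells were treated for 1 hr with test chemicals, then given m-MPI dye and CellTiter-Glo. Cell viability reflects luminescence proportional to cellular ATP.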

[9] = qHTS assay for small molecule disruptors of the mitochondrial membrane potential (AID 720635)
Method in brief: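 HepG2 cells (2,000/well) attached overnight at 37C, then took compound for 1 hr at 37C, 5% CO2. Mito-MPS dye was added for 30 min; fluorescence was read at 490/535 nm (monomers) and 540/590 nm (aggregates).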

[10] = qHTS assay to test for compound auto fluorescence at 590 nm (red) in HepG2 cells (AID 720674)
Method in brief: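 Intrinsic compound fluorescence in the red window (Ex/Em 540/590 nm) is measured in attached HepG2 cells exposed for 1 hr, DMSO vehicle as baseline, benchmarked to Rose Bengal sodium.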

[11] = qHTS assay to test for compound auto fluorescence at 535 nm (green) in HepG2 cells (AID 720675)
[12] = qHTS assay to test for compound auto fluorescence at 460 nm (blue) in HEK293 cells (AID 720678)
Method in brief: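 Blue read-out at excitation 405 nm and emission 460 nm follows overnight compound exposure of HEK293 cells at 37C in 5% CO2. Activity is given as auto fluorescence equivalency to triamterene.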

[13] = qHTS assay to test for compound auto fluorescence at 590 nm (red) in HEK293 cells (AID 720679)
Method in brief: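 Red channel, Ex/Em 540/590nm; signal expressed as equivalency to Rose Bengal sodium. HEK293, 2,000 cells/well, 10% dialyzed FBS; 23 nL compound pinned after 4-5 hr attachment; overnight 37C/5% CO2 before reading.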

[14] = qHTS assay to test for compound auto fluorescence at 535 nm (green) in HEK293 cells (AID 720680)
[15] = qHTS assay to test for compound auto fluorescence at 460 nm (blue) in HEK293 cell free culture (AID 720681)
Method in brief: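 Test compounds were pinned into cell-free culture medium (DMEM with 10% FBS) and fluorescence was read directly at Ex/Em 405/460 nm. Signals were expressed as fluorescence equivalents of triamterene, with DMSO vehicle as control.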

[16] = qHTS assay to test for compound auto fluorescence at 535 nm (green) in HEK293 cell free culture (AID 720682)
Method in brief: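 DMEM + 10% FBS, cell-free; cpd or DMSO pinned in; Ex485/Em535 read; output as fluorescein-equivalent signal.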

[17] = qHTS assay to test for compound auto fluorescence at 590 nm (red) in HEK293 cell free culture (AID 720683)
Method in brief: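 Tox21 10K library compounds were pinned into cell-free DMEM with 10% FBS and fluorescence was read at excitation 540 nm. Activity is expressed as Rose Bengal sodium equivalency.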

[18] = qHTS assay to test for compound auto fluorescence at 590 nm (red) in HepG2 cell free culture (AID 720684)
Method in brief: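 Measured in medium alone (MEM containing 10% FBS) following pintool addition of compound; emission at 590 nm with 540 nm excitation, referenced to Rose Bengal sodium.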

[19] = qHTS assay to test for compound auto fluorescence at 460 nm (blue) in HepG2 cell free culture (AID 720685)
Method in brief: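 Compound (23 nL) or DMSO pinned into cell-free MEM with 10% FBS; blue fluorescence read at 405/460 nm excitation/emission, expressed as auto-fluorescence equivalency to triamterene.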

[20] = qHTS assay to test for compound auto fluorescence at 535 nm (green) in HepG2 cell free culture (AID 720686)
[21] = qHTS assay to test for compound auto fluorescence at 460 nm (blue) in HepG2 cells (AID 720687)
Method in brief: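 Cells (2,000/well in MEM with 10% FBS) attached overnight at 37 C, then were exposed to compound or DMSO for 1 hr at 37 C, 5% CO2. Fluorescence read at Ex/Em 405/460 nm, expressed as triamterene-equivalent signal.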

[22] = molecular target: Glucocorticoid receptor (Homo sapiens) (UniProt P04150); test: qHTS assay to identify small molecule agonists of the glucocorticoid receptor (GR) signaling pathway (AID 720691; active = well fitted activation curve with a large enough effect in the signal ratio in the repeat runs, not every such curve was filed as active; the % refers to the signal ratio)
Method in brief: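 Beta-lactamase reporter activity, read as fluorescence intensity, was measured in GR-bla HeLa cells exposed to compounds for 18 h at 37 C and then loaded with LiveBLAzer B/G FRET substrate for 2 h at room temperature.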

[23] = molecular target: Glucocorticoid receptor (Homo sapiens) (UniProt P04150); test: qHTS assay to identify small molecule antagonists of the glucocorticoid receptor (GR) signaling pathway (AID 720692; active = well fitted inhibition curve with a large enough effect in the signal ratio in the repeat runs, not every such curve was filed as active; the % refers to the signal ratio; note: potency is the fitted concentration of half-maximal effect)
Method in brief: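 Fluorescence from cleaved LiveBLAzer B/G FRET substrate reports GRE-driven beta-lactamase in HeLa cells; compounds are tested against 5 nM dexamethasone (final) over 18 h at 37 C, substrate incubation 2 h at room temperature.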

[24] = qHTS assay to identify small molecule antagonists of the glucocorticoid receptor (GR) signaling pathway - cell viability counter screen (AID 720693); note: nearly all actives have a fitted effect of over 55% in size
[25] = qHTS assay to identify small molecule antagonists of the androgen receptor (AR) signaling pathway - cell viability counter screen (AID 743033; note: nearly all actives have a fitted effect of over 45% in size)
[26] = qHTS assay to identify small molecule antagonists of the androgen receptor (AR) signaling pathway using the MDA cell line - cell viability counter screen (AID 743041; note: nearly all actives have a fitted effect of over 45% in size)
Method in brief: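 Viability counter screen run alongside the AR antagonist reporter: cells seeded 5 h before compound, R1881 added, 16 h incubation at 37C without CO2, fluorescent CellTiter-Fluor signal quantified.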

[27] = qHTS assay to identify small molecule antagonists of the thyroid receptor (TR) signaling pathway - cell viability counter screen (AID 743064); note: nearly all actives have a fitted effect of over 50% in size; note: potency is the fitted concentration of half-maximal effect
Method in brief: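 Viability of T3-stimulated (1 nM final) GH3.TRE-Luc cells is measured by CellTiter-Fluor fluorescence after 23.5 h compound exposure at 37 °C plus 30 min reagent incubation.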

[28] = tested on: thyroid hormone receptor (rat, GH3 cells); test: qHTS assay to identify small molecule agonists of the thyroid receptor (TR) signaling pathway (AID 743066; calls by dose curve)
[29] = molecular target: Estrogen receptor (Homo sapiens) (UniProt P03372); test: qHTS assay to identify small molecule antagonists of the estrogen receptor alpha (ER-alpha) signaling pathway (AID 743069; active = well fitted curve in the direction sought with a large enough effect in the signal ratio in the repeat runs, not every such curve was filed as active; the % refers to the signal ratio)
Method in brief: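 Estradiol-stimulated ER-alpha-UAS-bla HEK293 cells, 18 hr compound exposure at 37C. LiveBLAzer B/G substrate, 2 hr RT, fluorescence read.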

[30] = qHTS assay to identify small molecule antagonists of the estrogen receptor alpha (ER-alpha) signaling pathway - cell viability counter screen (AID 743074; calls by dose curve;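 note: HEK293 cells carrying ER-alpha-UAS-bla reporter stimulated with 17beta-estradiol; nearly all actives have a fitted effect of over 45% in size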)
[31] = molecular target: Estrogen receptor (Homo sapiens) (UniProt P03372); test: qHTS assay to identify small molecule agonists of the estrogen receptor alpha (ER-alpha) signaling pathway (AID 743075; calls by dose curve;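 note: HEK293 GripTite cells with ER-alpha and UAS-driven beta-lactamase reporter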)
[32] = molecular target: Estrogen receptor (Homo sapiens) (UniProt P03372); test: qHTS assay to identify small molecule agonists of the estrogen receptor alpha (ER-alpha) signaling pathway using the BG1 cell line (AID 743079); note: nearly all actives have a fitted effect of over 20% in size
[33] = qHTS assay to identify small molecule antagonists of the estrogen receptor alpha (ER-alpha) signaling pathway using the BG1 cell line (AID 743080; calls by dose curve;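 note: BG1 cells stimulated with 17beta-estradiol alongside compound; series mostly up to about 70 µM; nearly all actives have a fitted effect of over 25% in size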)
Method in brief: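 Luminescence from a 4×ERE-luciferase reporter in BG1-Luc-4E2 cells served as read-out. Cells, pre-cultured 5 days in stripped-serum phenol-red-free medium, were exposed to compound with 17beta-estradiol co-stimulation for 21.5 h at 37 C.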

Aromatase (Homo sapiens) = Aromatase (Homo sapiens) (UniProt P11511); test: qHTS assay to identify aromatase inhibitors (AID 743083); note: series mostly up to about 70 µM; nearly all actives have a fitted effect of over 55% in size
[34] = qHTS assay to identify aromatase inhibitors - cell viability counter screen (AID 743084);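 note: cells stimulated with testosterone during compound exposure; nearly all actives have a fitted effect of over 55% in size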
[35] = molecular target: Aryl hydrocarbon receptor (Homo sapiens) (UniProt P35869); test: qHTS assay to identify small molecule that activate the aryl hydrocarbon receptor (AhR) signaling pathway (AID 743085); note: nearly all actives have a fitted effect of over 15% in size; note: potency is the fitted concentration of half-maximal effect;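 for activation: HG2L7.5c1 human HepG2 liver cells with stably integrated DRE-driven firefly reporter; series mostly up to about 70 µM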
Method in brief: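 A multiplexed format paired cell viability (CellTiter-Fluor fluorescence) with AhR-dependent luciferase output (ONE-Glo luminescence) in the same wells of HepG2 DRE-luc cells after 24 h compound exposure at 37C.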

[36] = qHTS assay to identify small molecule that activate the aryl hydrocarbon receptor (AhR) signaling pathway - cell viability counter screen (AID 743086);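 note: HepG2 liver cells carrying the AhR DRE luciferase reporter; series mostly up to about 70 µM; nearly all actives have a fitted effect of over 45% in size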
Method in brief: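 HepG2-AhR-luc (HG2L7.5c1) cells, 4000/well, were preincubated 5 h at 37C, exposed to compound in qHTS format for 24 hr at 37C, then given CellTiter-Fluor for 30 min; viability was read as fluorescence in the reporter wells.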

[37] = molecular target: Peroxisome proliferator-activated receptor gamma (Homo sapiens) (UniProt P37231); test: qHTS assay to identify small molecule agonists of the peroxisome proliferator-activated receptor gamma (PPARg) signaling pathway (AID 743094; active = well fitted activation curve with a large enough effect in the signal ratio in the repeat runs, not every such curve was filed as active; the % refers to the signal ratio)
Method in brief: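 Stably transfected HEK293H cells (GeneBLAzer PPARg UAS-bla) were incubated with test substances for 17 h at 37C after a 5 h pre-incubation; beta-lactamase activity was then detected by FRET substrate fluorescence.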

[38] = qHTS assay for identifying genotoxic compounds that show differential cytotoxicity against isogenic chicken DT40 cell lines with known DNA damage response pathways - wild type cell line (AID 743012); note: potency is the fitted concentration of half-maximal effect; nearly all actives have a fitted effect of over 60% in size
Method in brief: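 Quantitative HTS on parental DT40 cells: 40 h compound treatment at 37 C/5% CO2, with viability then determined by CellTiter-Glo luminescence. Values serve as the DNA repair-proficient reference for differential cytotoxicity.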

[39] = qHTS assay for identifying genotoxic compounds that show differential cytotoxicity against isogenic chicken DT40 cell lines with known DNA damage response pathways - Rev3 mutant cell line (AID 743014)
[40] = qHTS assay for identifying genotoxic compounds that show differential cytotoxicity against isogenic chicken DT40 cell lines with known DNA damage response pathways - Rad54/Ku70 mutant cell line (AID 743015); note: potency is the fitted concentration of half-maximal effect; nearly all actives have a fitted effect of over 60% in size
[41] = qHTS assay to identify small molecule antagonists of the thyroid receptor (TR) signaling pathway (AID 743065)
Method in brief: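 GH3.TRE-Luc rat pituitary cells carrying two TR response elements driving luciferase were plated for 4 h, given compound plus 1 nM T3 (final), and incubated 23.5 h at 37 C. ONE-Glo luminescence measured reporter inhibition; CellTiter-Fluor fluorescence tracked cytotoxicity.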

[42] = qHTS assay to identify small molecule antagonists of the estrogen receptor alpha (ER-alpha) signaling pathway using the BG1 cell line - cell viability counter screen (AID 743081)

Measured: Potency

Sequence of Estrogen receptor (Homo sapiens) (P03372 whole entry, looked up): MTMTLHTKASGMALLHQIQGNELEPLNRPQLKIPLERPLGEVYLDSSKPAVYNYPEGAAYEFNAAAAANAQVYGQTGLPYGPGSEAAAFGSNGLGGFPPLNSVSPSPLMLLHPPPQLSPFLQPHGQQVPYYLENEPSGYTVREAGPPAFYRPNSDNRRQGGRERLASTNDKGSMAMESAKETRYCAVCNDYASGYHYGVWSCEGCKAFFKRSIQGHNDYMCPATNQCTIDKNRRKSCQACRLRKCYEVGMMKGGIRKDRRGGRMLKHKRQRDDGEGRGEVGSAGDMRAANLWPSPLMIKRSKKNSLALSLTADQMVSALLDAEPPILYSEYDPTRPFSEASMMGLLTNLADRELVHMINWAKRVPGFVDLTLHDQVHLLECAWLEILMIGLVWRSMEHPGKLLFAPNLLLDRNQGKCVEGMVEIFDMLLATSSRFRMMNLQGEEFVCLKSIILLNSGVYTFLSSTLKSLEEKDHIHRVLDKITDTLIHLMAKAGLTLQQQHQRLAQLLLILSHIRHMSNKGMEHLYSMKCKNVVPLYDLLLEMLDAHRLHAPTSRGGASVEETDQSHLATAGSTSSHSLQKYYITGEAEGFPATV
Sequence of Glucocorticoid receptor (Homo sapiens) (P04150 whole entry, looked up): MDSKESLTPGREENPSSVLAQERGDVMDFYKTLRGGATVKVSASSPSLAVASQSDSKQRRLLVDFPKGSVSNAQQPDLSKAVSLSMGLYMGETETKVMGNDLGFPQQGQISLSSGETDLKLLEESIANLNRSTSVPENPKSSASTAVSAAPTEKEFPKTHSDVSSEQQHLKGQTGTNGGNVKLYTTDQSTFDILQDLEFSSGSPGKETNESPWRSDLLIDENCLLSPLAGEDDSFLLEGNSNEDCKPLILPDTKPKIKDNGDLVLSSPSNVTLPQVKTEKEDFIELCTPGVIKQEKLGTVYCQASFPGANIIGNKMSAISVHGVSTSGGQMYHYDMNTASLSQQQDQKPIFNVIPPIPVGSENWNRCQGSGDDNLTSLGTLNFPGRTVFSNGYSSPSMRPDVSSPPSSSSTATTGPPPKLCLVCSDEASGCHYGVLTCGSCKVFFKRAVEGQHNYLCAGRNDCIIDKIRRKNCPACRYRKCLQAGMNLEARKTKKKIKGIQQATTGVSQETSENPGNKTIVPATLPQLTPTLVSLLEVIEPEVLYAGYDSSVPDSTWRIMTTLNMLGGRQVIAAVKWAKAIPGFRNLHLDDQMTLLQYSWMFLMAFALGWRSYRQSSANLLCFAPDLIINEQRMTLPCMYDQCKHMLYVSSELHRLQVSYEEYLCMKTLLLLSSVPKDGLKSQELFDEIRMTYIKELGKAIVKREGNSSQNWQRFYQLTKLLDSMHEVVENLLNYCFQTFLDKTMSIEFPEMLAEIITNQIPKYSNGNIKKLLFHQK
Sequence of Acetylcholinesterase (Homo sapiens) (P22303 whole entry, looked up): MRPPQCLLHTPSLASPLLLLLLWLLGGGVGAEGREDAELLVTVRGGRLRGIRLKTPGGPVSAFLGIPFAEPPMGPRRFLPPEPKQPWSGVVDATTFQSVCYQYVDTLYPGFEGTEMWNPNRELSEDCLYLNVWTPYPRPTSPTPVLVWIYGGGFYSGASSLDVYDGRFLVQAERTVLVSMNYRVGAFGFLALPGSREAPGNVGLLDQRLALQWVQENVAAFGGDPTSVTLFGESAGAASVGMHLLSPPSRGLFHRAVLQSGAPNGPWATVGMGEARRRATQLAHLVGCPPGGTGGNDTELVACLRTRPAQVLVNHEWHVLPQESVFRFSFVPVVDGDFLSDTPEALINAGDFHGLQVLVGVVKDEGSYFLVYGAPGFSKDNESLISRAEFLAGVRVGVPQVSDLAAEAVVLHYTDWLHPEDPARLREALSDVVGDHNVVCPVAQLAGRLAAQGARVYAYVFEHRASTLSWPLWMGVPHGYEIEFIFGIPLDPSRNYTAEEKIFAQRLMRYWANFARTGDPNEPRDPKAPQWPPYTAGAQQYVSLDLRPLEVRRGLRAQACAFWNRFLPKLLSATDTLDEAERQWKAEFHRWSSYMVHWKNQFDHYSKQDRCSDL
Sequence of Aromatase (Homo sapiens) (P11511 whole entry, looked up): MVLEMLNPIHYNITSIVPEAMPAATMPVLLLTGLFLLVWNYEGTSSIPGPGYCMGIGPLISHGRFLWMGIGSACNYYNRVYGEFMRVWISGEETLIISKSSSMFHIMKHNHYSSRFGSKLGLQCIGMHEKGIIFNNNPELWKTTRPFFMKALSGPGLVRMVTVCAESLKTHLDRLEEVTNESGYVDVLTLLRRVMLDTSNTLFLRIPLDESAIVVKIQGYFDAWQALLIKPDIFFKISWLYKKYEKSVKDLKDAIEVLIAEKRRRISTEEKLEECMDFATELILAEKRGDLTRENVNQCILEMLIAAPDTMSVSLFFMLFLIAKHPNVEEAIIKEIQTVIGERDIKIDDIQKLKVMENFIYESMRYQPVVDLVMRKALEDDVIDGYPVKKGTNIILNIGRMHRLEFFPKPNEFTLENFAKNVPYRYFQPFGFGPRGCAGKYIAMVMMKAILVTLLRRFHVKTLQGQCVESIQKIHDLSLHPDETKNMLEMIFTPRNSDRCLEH
Sequence of Aryl hydrocarbon receptor (Homo sapiens) (P35869 whole entry, looked up): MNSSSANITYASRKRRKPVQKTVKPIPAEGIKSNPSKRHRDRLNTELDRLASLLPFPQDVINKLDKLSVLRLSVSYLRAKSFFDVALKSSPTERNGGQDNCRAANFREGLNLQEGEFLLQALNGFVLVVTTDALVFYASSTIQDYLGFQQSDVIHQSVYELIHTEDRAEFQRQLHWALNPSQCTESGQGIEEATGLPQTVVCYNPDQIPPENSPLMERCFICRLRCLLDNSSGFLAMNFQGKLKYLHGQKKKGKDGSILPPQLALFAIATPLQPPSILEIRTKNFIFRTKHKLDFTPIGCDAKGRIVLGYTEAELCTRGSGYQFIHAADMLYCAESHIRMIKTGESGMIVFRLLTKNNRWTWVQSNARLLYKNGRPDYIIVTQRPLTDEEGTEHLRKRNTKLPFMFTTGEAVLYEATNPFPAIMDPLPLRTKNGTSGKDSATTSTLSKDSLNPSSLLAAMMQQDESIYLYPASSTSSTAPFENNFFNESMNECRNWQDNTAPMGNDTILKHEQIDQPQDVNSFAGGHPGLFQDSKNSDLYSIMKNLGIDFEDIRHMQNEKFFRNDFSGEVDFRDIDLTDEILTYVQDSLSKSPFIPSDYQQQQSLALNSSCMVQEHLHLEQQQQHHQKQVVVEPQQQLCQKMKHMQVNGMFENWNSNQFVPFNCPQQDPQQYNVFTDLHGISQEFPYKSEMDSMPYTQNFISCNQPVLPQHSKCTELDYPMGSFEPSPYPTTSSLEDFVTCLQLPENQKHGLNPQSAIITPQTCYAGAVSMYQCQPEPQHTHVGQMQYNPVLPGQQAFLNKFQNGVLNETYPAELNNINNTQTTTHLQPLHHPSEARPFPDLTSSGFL
Sequence of Peroxisome proliferator-activated receptor gamma (Homo sapiens) (P37231 whole entry, looked up): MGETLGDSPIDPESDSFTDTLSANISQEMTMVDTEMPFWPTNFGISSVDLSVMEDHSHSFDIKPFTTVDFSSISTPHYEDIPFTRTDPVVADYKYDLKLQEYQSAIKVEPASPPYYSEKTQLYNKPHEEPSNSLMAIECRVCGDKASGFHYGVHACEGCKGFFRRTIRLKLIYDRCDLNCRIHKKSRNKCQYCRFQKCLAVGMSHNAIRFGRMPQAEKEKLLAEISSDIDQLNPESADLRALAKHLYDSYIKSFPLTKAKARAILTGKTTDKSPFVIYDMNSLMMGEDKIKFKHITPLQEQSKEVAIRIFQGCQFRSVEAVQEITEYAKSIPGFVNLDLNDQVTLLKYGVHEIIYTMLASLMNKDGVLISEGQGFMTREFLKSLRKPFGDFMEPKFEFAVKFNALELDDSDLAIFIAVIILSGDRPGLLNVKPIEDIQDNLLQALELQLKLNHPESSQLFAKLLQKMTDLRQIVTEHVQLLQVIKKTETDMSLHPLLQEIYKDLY

O=Cc1ccc(O)c(O)c1O
inactive: [1] | [2] | [3]

O=C1CN=C(c2ccccc2)c2cc(Cl)ccc2N1
active: [23] 23.9 µM
not listed: [1] | [2] | [3] | [38] | [39] | [40] | [41] | [42]
inactive: all other assays above

C[C@@H]1[C@@H]2Cc3ccc(O)cc3[C@@]1(C)CCN2CCc1ccccc1
active: [38] 3.81 µM | [39] 9.57 µM | [40] 7.6 µM | [27] 60.4 µM | [41] 53.8 µM | [35] 8.53 µM
not listed: [1] | [2] | [3] | [4] | [23] | [25] | [26] | [28] | [29] | [32] | [33] | [36] | [37]
inactive: all other assays above

CCCCCCCCCC/C=C/C#N
inactive: [1] | [2] | [3]

NC(Cc1c[nH]c2ccccc12)C(=O)O (configuration not stated)
inactive: [1] | [2] | [3]

OC1OC[C@@H](O)[C@H](O)[C@H]1O (some centres not stated)
inactive: [1] | [2] | [3]
